# ± gives the standard deviation of the averaged measurements.
# Legend:
# Assay in all cases: cell viability (% of vehicle); higher = less cytotoxic
# [1] = test system: HCI01 (cells of a triple-negative basal-like breast cancer xenograft); settings: 10 µM; 72 h
# [2] = test system: HCI03 (cells of an ER-positive luminal breast cancer xenograft); settings: 10 µM; 72 h
# [3] = test system: HCI09 (cells of a triple-negative luminal androgen receptor type breast cancer xenograft); settings: 10 µM; 72 h
# [4] = test system: HCI11 (cells of an ER-positive luminal breast cancer xenograft); settings: 10 µM; 72 h
# [5] = test system: HCI13 (cells of an ER-positive luminal breast cancer xenograft); settings: 10 µM; 72 h
# [6] = test system: HCI16 (cells of a triple-negative basal-like breast cancer xenograft); settings: 10 µM; 72 h
# [7] = test system: UCD52 (cells of a triple-negative basal-like breast cancer xenograft); settings: 10 µM; 72 h
# [8] = test system: WHIM2 (cells of a triple-negative basal-like breast cancer xenograft); settings: 10 µM; 72 h
# [9] = test system: HCI01; settings: 1 µM; 72 h
# [10] = test system: UCD52; settings: 1 µM; 72 h
# [11] = test system: WHIM2; settings: 1 µM; 72 h
# [12] = test system: WHIM30 (cells of a triple-negative basal-like breast cancer xenograft); settings: 1 µM; 72 h
# [13] = test system: WHIM30; settings: 10 µM; 72 h
compound,measurement,setting,value
CN1CCN(CCCN2c3ccccc3Sc3ccc(Cl)cc32)CC1 [Prochlorperazine],cell viability,[1],113 ± 3
same,cell viability,[2],118
same,cell viability,[3],98.8 ± 8.7
same,cell viability,[4],91.1
same,cell viability,[5],128 ± 17
same,cell viability,[6],92.1
same,cell viability,[7],63.7 ± 7.7
same,cell viability,[8],74.7 ± 5
CNC(=O)C(Cc1c[nH]c2ccccc12)NC(=O)C(CC(=O)NO)CC(C)C (stereo unspecified),cell viability,[1],141 ± 3.8
same,cell viability,[2],116
same,cell viability,[3],88.9 ± 9.2
same,cell viability,[4],129
same,cell viability,[5],92.5 ± 5.4
same,cell viability,[6],140
same,cell viability,[7],126 ± 16
same,cell viability,[8],105 ± 14
Cc1nc(=O)c2cc(CN(C)c3ccc(C(=O)NC(CCC(=O)O)C(=O)O)s3)ccc2[nH]1 (stereo unspecified) [Raltitrexed],cell viability,[1],93.9 ± 5.5
same,cell viability,[2],122
same,cell viability,[3],104 ± 27
same,cell viability,[4],86.9
same,cell viability,[5],95.59 ± 0.3
same,cell viability,[6],99
same,cell viability,[7],106 ± 4
same,cell viability,[8],116 ± 2
CC(C)c1nc(N(C)S(C)(=O)=O)nc(-c2ccc(F)cc2)c1C=CC(O)CC(O)CC(=O)[O-].CC(C)c1nc(N(C)S(C)(=O)=O)nc(-c2ccc(F)cc2)c1C=CC(O)CC(O)CC(=O)[O-].[Ca+2] (stereo unspecified) [Rosuvastatin Calcium],cell viability,[9],96.2
same,cell viability,[10],83.1
same,cell viability,[11],83.4
same,cell viability,[12],84.8
same,cell viability,[1],109 ± 2.8
same,cell viability,[2],115
same,cell viability,[3],112 ± 44
same,cell viability,[5],126 ± 30
same,cell viability,[6],117
same,cell viability,[7],50.8 ± 4.2
same,cell viability,[8],44.1 ± 6.8
same,cell viability,[13],88.4 ± 11
CC(O)C(=O)O.CC(O)C(=O)O.CN1CCN(c2ccc3c(c2)NC(=C2C(=O)N=c4cccc(F)c4=C2N)N3)CC1 [Dovitinib Dilactic acid],cell viability,[9],103
same,cell viability,[10],89.6
same,cell viability,[11],96.9
same,cell viability,[12],77.8
same,cell viability,[1],43.1 ± 5.7
same,cell viability,[3],19.9 ± 0.23
same,cell viability,[4],66
same,cell viability,[5],79 ± 2.3
same,cell viability,[6],44.4
same,cell viability,[7],21.9 ± 2.9
same,cell viability,[8],52.2 ± 12
O=C(Nc1ccccc1)c1ccccc1O [Salicylanilide],cell viability,[1],165 ± 40
same,cell viability,[2],133
same,cell viability,[3],143 ± 34
same,cell viability,[4],111
same,cell viability,[5],98.3 ± 6.3
same,cell viability,[6],153
same,cell viability,[7],123 ± 4.3
same,cell viability,[8],160 ± 20
COc1ccc(Cl)cc1C(=O)NCCc1ccc(S(=O)(=O)NC(=O)NC2CCCCC2)cc1 [Glibenclamide],cell viability,[1],103 ± 13
same,cell viability,[2],151
same,cell viability,[3],93.7 ± 16
same,cell viability,[4],93.2
same,cell viability,[5],108.2 ± 0.86
same,cell viability,[6],110
same,cell viability,[7],119 ± 3.5
same,cell viability,[8],134.7 ± 0.95
C1=C\COCc2cc(ccc2OCCN2CCCC2)Nc2nccc(n2)-c2cccc(c2)COC/1 [Pacritinib],cell viability,[9],70.5
same,cell viability,[10],49.1
same,cell viability,[11],77.3
same,cell viability,[12],47.3
same,cell viability,[1],28.9 ± 7.5
same,cell viability,[3],25.9 ± 3.1
same,cell viability,[4],131
same,cell viability,[5],50.7 ± 7
same,cell viability,[6],133
same,cell viability,[7],35.1 ± 1.6
same,cell viability,[8],49.9 ± 4.6
same,cell viability,[13],50.7 ± 17
CCN1CCN(C(=O)NC(C(=O)NC2C(=O)N3C(C(=O)O)=C(CSc4nnnn4C)CSC23)c2ccc(O)cc2)C(=O)C1=O (stereo unspecified) [Cefoperazone],cell viability,[1],110.1 ± 0.54
same,cell viability,[2],158
same,cell viability,[3],120 ± 16
same,cell viability,[4],132
same,cell viability,[5],174 ± 9.6
same,cell viability,[6],104
same,cell viability,[7],131 ± 18
same,cell viability,[8],108 ± 22
CC1CCN(C(=O)CC#N)CC1N(C)c1ncnc2[nH]ccc12.O=C(O)CC(O)(CC(=O)O)C(=O)O (stereo unspecified),cell viability,[1],188 ± 8.3
same,cell viability,[2],151
same,cell viability,[3],77.7 ± 1.5
same,cell viability,[4],115
same,cell viability,[5],104 ± 9.7
same,cell viability,[6],141
same,cell viability,[7],109 ± 21
same,cell viability,[8],87.9 ± 3
CC[C@@]1(O)C(=O)OCc2c1cc1n(c2=O)Cc2cc3c(CN(C)C)c(O)ccc3nc2-1.Cl [Topotecan HCl],cell viability,[9],65.4
same,cell viability,[10],93.4
same,cell viability,[11],49.6
same,cell viability,[12],41.7
same,cell viability,[1],38 ± 13
same,cell viability,[3],35.2 ± 10
same,cell viability,[4],51.9
same,cell viability,[5],54.7 ± 1.9
same,cell viability,[6],69.1
same,cell viability,[7],42 ± 7.3
same,cell viability,[8],43.7 ± 2.5
same,cell viability,[13],82.1 ± 9.8
CCC1OC(=O)CC(O)C(C)C(OC2OC(C)C(OC3CC(C)(O)C(O)C(C)O3)C(N(C)C)C2O)C(CC=O)CC(C)C(=O)C=CC(C)=CC1COC1OC(C)C(O)C(OC)C1OC.O=C(O)C(O)C(O)C(=O)O (stereo unspecified) [Tylosin tartrate],cell viability,[1],75.1 ± 40
same,cell viability,[2],165
same,cell viability,[3],88.2 ± 5.5
same,cell viability,[4],82.3
same,cell viability,[5],97.3 ± 33
same,cell viability,[6],126
same,cell viability,[7],85.2 ± 5.8
same,cell viability,[8],110.8 ± 0.8
CC(=O)NC1C(N=C(N)N)C=C(C(=O)O)OC1C(O)C(O)CO (stereo unspecified) [Zanamivir],cell viability,[1],82.4 ± 58
same,cell viability,[2],156
same,cell viability,[3],96 ± 12
same,cell viability,[4],90.8
same,cell viability,[5],108 ± 2.3
same,cell viability,[6],113
same,cell viability,[7],90.4 ± 1.5
same,cell viability,[8],106 ± 31
O=c1cc[nH]c(=O)[nH]1 [Uracil],cell viability,[1],120 ± 20
same,cell viability,[2],139
same,cell viability,[3],116 ± 28
same,cell viability,[4],98.8
same,cell viability,[5],64.47 ± 0.33
same,cell viability,[6],116
same,cell viability,[7],101 ± 7
same,cell viability,[8],135 ± 11
CC1(COc2ccc3c(c2)ncn3-c2ccc3cccc(N4CCC(N)CC4)c3n2)COC1,cell viability,[9],97.6
same,cell viability,[10],138
same,cell viability,[12],71.3
same,cell viability,[1],41.1 ± 22
same,cell viability,[3],12.7 ± 2.4
same,cell viability,[5],26.6 ± 24
same,cell viability,[7],34 ± 9.8
same,cell viability,[8],35 ± 13
same,cell viability,[13],60.3 ± 3.4
Cc1c(OCC(F)(F)F)ccnc1CS(=O)c1nc2ccccc2[nH]1 (stereo unspecified) [Lansoprazole],cell viability,[1],170 ± 24
same,cell viability,[2],160
same,cell viability,[3],97.4 ± 32
same,cell viability,[4],128
same,cell viability,[5],142 ± 24
same,cell viability,[6],144
same,cell viability,[7],190 ± 5.9
CC(C)CC(NC(=O)C(CCc1ccccc1)NC(=O)CN1CCOCC1)C(=O)NC(Cc1ccccc1)C(=O)NC(CC(C)C)C(=O)C1(C)CO1 (stereo unspecified) [Carfilzomib (PR-171)],cell viability,[9],29.2
same,cell viability,[10],16.6
same,cell viability,[11],43.9
same,cell viability,[12],22.9
same,cell viability,[1],32.3 ± 3.5
same,cell viability,[3],25.7 ± 4.7
same,cell viability,[4],55.9
same,cell viability,[5],32.9 ± 4.7
same,cell viability,[6],38.9
same,cell viability,[7],64.4 ± 11
same,cell viability,[8],26.4 ± 11
same,cell viability,[13],68.8 ± 2.6
OCCN1CC(O)C(O)C(O)C1CO (stereo unspecified) [Miglitol],cell viability,[1],68.9 ± 43
same,cell viability,[2],136
same,cell viability,[3],99.2 ± 8.7
same,cell viability,[4],92.4
same,cell viability,[5],113 ± 0.17
same,cell viability,[6],116
same,cell viability,[7],86.2 ± 7.9
same,cell viability,[8],95.7 ± 50
COC(=O)Nc1nc2ccc(Sc3ccccc3)cc2[nH]1 [Fenbendazole],cell viability,[1],193 ± 48
same,cell viability,[2],129
same,cell viability,[3],182 ± 25
same,cell viability,[4],129
same,cell viability,[5],155 ± 32
same,cell viability,[6],153
same,cell viability,[7],121.4 ± 0.081
same,cell viability,[8],142 ± 20
